Inconclusive results are not listed. Entries that show only a call come without a potency. Active and inactive are the calls of the source. Calls follow the shape of the dose curve; as a rule, active = well fitted cell-killing curve with a large enough effect in the repeat runs; inconclusive = weak or mixed curves; inactive = no such curve, though single readings can be large or run the other way.
Test: qHTS assay to identify small molecule antagonists of the androgen receptor (AR) signaling pathway - cell viability counter screen (AID 743033; also: nearly all actives have a fitted effect of over 45% in size)
Conditions: AR-bla HEK293 viability, CellTiter-Glo luminescence, 16 h; series mostly up to 58.5 µM
Potency is read from the fitted curve at half-maximal effect.

Compound	Potency
C=C(C)C(=O)OCCC[Si](Cl)(Cl)Cl	inactive
CC(=O)Oc1ccc(C2(c3ccc(OC(C)=O)cc3)C(=O)Nc3ccccc32)cc1	inactive
CCOC(=O)N1CCC(=C2c3ccc(Cl)cc3CCc3cccnc32)CC1	17.4 µM (active)
N#CSCSc1nc2ccccc2s1	13.8 µM (active)
O=C(Oc1ccccc1)c1cccc(C(=O)Oc2ccccc2)c1	inactive
Cc1cc(Nc2ccc(O)cc2)ccc1N	inactive
CC(C)(C)C1=CC(=O)C=C(C(C)(C)C)C1=O	inactive
COC(=O)CC(C)CCC=C(C)C (stereo not drawn)	inactive
NC(=O)c1ccccc1N	inactive
C/C=C/C(=O)Oc1c(CCCCCC(C)C)cc([N+](=O)[O-])cc1[N+](=O)[O-]	7.76 µM (active)
CN1[C@@H]2CC[C@@H]1CC(OC(=O)C(CO)c1ccccc1)C2 (stereo partly drawn)	inactive
CCCCCCCC/C=C/CCCOC(C)=O	inactive
O=C(O)CCCCCCC(=O)O	inactive

From PubChem BioAssay (Tox21)
